Measured values published in the antibiotic and cytotoxicity screens of Wong et al. (2023).
Among all 39,000 compounds or so, about 1,500 (3.8%) were called active. This excerpt belongs to a sample that is enriched for actives.

Test system: HSkMC (human skeletal muscle cells)
Test: cytotoxicity call (relative viability < 0.9)
Settings: 10 µM

| SMILES | cytotoxicity call |
| --- | --- |
| COc1ccc(S(=O)(=O)Nc2ccccc2CN(C)C/C=C/c2ccc(Cl)cc2)cc1.O=P(=O)OO | inactive |
| CC(C)NC(=O)Nc1ccc2c(c1)CC(=O)N([C@H](C)CO)C[C@H](C)[C@H](CN(C)S(=O)(=O)c1cn(C)cn1)O2 | inactive |
| CC(=O)NC1C(O)CC(O)(C(=O)O)OC1C(O)C(O)CO (stereo not drawn) | inactive |
| C[C@@H]1CCCCO[C@H](CN(C)C(=O)Nc2cccc3ccccc23)[C@@H](C)CN([C@@H](C)CO)C(=O)c2cc(NC(=O)Nc3ccc(C(F)(F)F)cc3)ccc2O1 | inactive |
| COCCNC(=O)C[C@H]1CC[C@H]2[C@@H](COc3ccc(NC(=O)Nc4cccc(F)c4)cc3C(=O)N2C)O1 | inactive |
| COCCCNC(=O)[C@@]1(Cc2ccccc2I)c2ccccc2C(=O)N(C2CCCCC2)[C@H]1c1ccc(CO)cc1 | inactive |
| Cc1noc(C)c1NC(=O)N(C)C[C@@H]1Oc2ccc(NC(=O)NC(C)C)cc2CC(=O)N([C@H](C)CO)C[C@H]1C | inactive |
| Cc1noc(C)c1NC(=O)Nc1cccc2c1O[C@H](CN(C)S(=O)(=O)c1ccccc1)[C@@H](C)CN([C@@H](C)CO)C2=O | inactive |
| C[C@@H]1CN([C@H](C)CO)C(=O)c2cc(NC(=O)Nc3ccc(F)cc3)ccc2O[C@H]1CN(C)Cc1ccc(C(F)(F)F)cc1 | active |
| C[C@@H]1CCCCO[C@H](CN(C)Cc2ccc3c(c2)OCO3)[C@@H](C)CN([C@@H](C)CO)C(=O)c2cc(NC(=O)Nc3cccc4ccccc34)ccc2O1 | inactive |
| C[C@@H]1CN([C@H](C)CO)C(=O)c2cc(NS(=O)(=O)c3ccc(Cl)cc3)ccc2O[C@@H](C)CCCCO[C@H]1CN(C)C(=O)C1CCCCC1 | inactive |
| CC(=O)OCC(=O)C1(O)CCC2C3CCC4=CC(=O)C=CC4(C)C3(F)C(O)CC21C (stereo not drawn) | inactive |
| C[C@@H]1CCCCO[C@H](CN(C)Cc2ccc(Cl)c(Cl)c2)[C@H](C)CN([C@@H](C)CO)C(=O)c2cc(NC(=O)C3CCCCC3)ccc2O1 | inactive |
| CN1C(=O)c2cc(NC(=O)Cc3cccs3)ccc2OC[C@H]2O[C@H](CC(=O)NCCCN3CCOCC3)CC[C@@H]21 | inactive |
| C[C@@H]1CN([C@H](C)CO)C(=O)Cc2cc(NS(=O)(=O)c3ccc(Cl)cc3)ccc2O[C@H]1CN(C)C(=O)Nc1cccc2ccccc12 | inactive |
| CC(C)(Sc1cc(C(C)(C)C)c(O)c(C(C)(C)C)c1)Sc1cc(C(C)(C)C)c(O)c(C(C)(C)C)c1 [listing 1 of 2 here] | inactive |
| O=c1cc(O)nc[nH]1 | inactive |
| C[C@H](CO)N1C[C@H](C)[C@H](CN(C)S(=O)(=O)c2ccccc2)Oc2c(NC(=O)C3CCOCC3)cccc2C1=O | inactive |
| COc1ccc(S(=O)(=O)N(C)C[C@@H]2Oc3c(NS(=O)(=O)c4ccc(C)cc4)cccc3C(=O)N([C@@H](C)CO)C[C@@H]2C)cc1 | inactive |
| COc1ccc(S(=O)(=O)Nc2cccc3c2O[C@@H](CN(C)S(=O)(=O)c2cccs2)[C@@H](C)CN([C@@H](C)CO)C3=O)cc1 | inactive |
| COc1ccc(S(=O)(=O)Nc2ccc3c(c2)C(=O)N([C@@H](C)CO)C[C@@H](C)[C@@H](CN(C)Cc2ccc(C(F)(F)F)cc2)OCCCC[C@H](C)O3)cc1 | inactive |
| C[C@H]1CN([C@@H](C)CO)C(=O)c2cccc(NC(=O)Nc3ccc(C(F)(F)F)cc3)c2O[C@H]1CN(C)Cc1ccc2c(c1)OCO2 | inactive |
| C[C@@H]1CN([C@H](C)CO)C(=O)Cc2cc(NS(=O)(=O)c3ccc(F)cc3)ccc2O[C@@H]1CN(C)Cc1ccncc1 | inactive |
| COCC(=O)Nc1ccc2c(c1)C(=O)N(C)C[C@@H](OC)[C@H](C)CN(C(=O)CN1CCOCC1)[C@H](C)CO2 | inactive |

| SMILES | cytotoxicity call |
| --- | --- |
| C[C@@H]1CN([C@H](C)CO)C(=O)c2cccc(NC(=O)Nc3ccccc3)c2O[C@H]1CN(C)Cc1ccc(-c2ccccc2)cc1 | active |
| O=C(NO)c1cn(CC(=O)N2CCC3(CC2)C(=O)NCN3c2ccccc2)nn1 | inactive |
| CO[C@H]1CN(C)C(=O)c2ccc(NS(=O)(=O)CC(F)(F)F)cc2OC[C@@H](C)N(C(=O)NC(C)C)C[C@@H]1C | inactive |
| CC(C)Oc1cccc(-n2c(CCc3c[nH]c4ccc(Br)cc34)nc3ccccc3c2=O)c1 | active |
| COc1ccc2c3c([nH]c2c1)[C@H](CO)N(C[C@]13CCN(CC1)Cc1cc(on1)-c1ccccc1)C(=O)Nc1ccc(cc1)F | active |
| C[C@H](CO)N1C[C@H](C)[C@@H](CN(C)C(=O)Nc2ccc(C(F)(F)F)cc2)OCCCC[C@H](C)Oc2ccc(NS(=O)(=O)c3ccccc3)cc2C1=O | inactive |
| C[C@@H]1CN([C@@H](C)CO)C(=O)c2cc(NC(=O)Nc3ccc(F)cc3)ccc2O[C@H]1CN(C)Cc1ccc(Cl)c(Cl)c1 | inactive |
| CO[C@H]1CN(C)C(=O)c2cc(NC(=O)Nc3cccc(Cl)c3)ccc2OC[C@@H](C)N(C(=O)Nc2c(C)noc2C)C[C@H]1C | inactive |
| C[C@H]1CCCCO[C@@H](CN(C)Cc2ccc(C(F)(F)F)cc2)[C@@H](C)CN([C@@H](C)CO)C(=O)c2cc(NS(=O)(=O)c3ccc(F)cc3)ccc2O1 | inactive |
| C/C=C/C(=O)N1CCC=CC1=O | inactive |
| Cn1c(=O)c2c(ncn2CC(O)CO)n(C)c1=O (stereo not drawn) | inactive |
| O=C(C[C@H]1C[C@H]2c3cc(NC(=O)NC4CCCC4)ccc3O[C@H]2[C@@H](CO)O1)NCc1ccc(-c2ccccc2)cc1 | inactive |
| COC(=O)C1=CC(CCCO)=C[C@@H](c2cccs2)N(Cc2cccc(OC(F)(F)F)c2)C=C1C(=O)OC | inactive |
| COc1cc(NC(=O)Cn2cnc3c2c(=O)n(C)c(=O)n3C)cc(OC)c1OC | inactive |
| C[C@H]1CN([C@@H](C)CO)C(=O)c2cccc(NC(=O)CCCCCC(=O)Nc3ccccc3N)c2O[C@H]1CN(C)Cc1ccc(Cl)c(Cl)c1 | active |
| O=C(N[C@H]1CC=CC[C@H](CC(=O)N(CCO)Cc2ccccc2)C(=O)N[C@@H](Cc2ccccc2)COC1=O)OCC1c2ccccc2-c2ccccc21 | active |
| Cc1noc(C)c1S(=O)(=O)Nc1ccc2c(c1)CC(=O)N([C@@H](C)CO)C[C@H](C)[C@H](CN(C)S(C)(=O)=O)O2 | inactive |
| CCS(=O)(=O)N1C[C@]2(CCN(CC2)C(=O)NC2CCCC2)c2c(n(c3cc(ccc23)OC)C)[C@@H]1CO | inactive |
| Cc1cccc(S(=O)(=O)N2C[C@H](O)COC[C@H]3O[C@H](CC(=O)NCc4ccncn4)CC[C@@H]32)c1 | inactive |
| Cc1[nH]c(=O)[nH]c(=O)c1S(=O)(=O)N1CCC[C@H](C(=O)NCCc2c[nH]c3ccc(F)cc23)C1 | inactive |
| CC(C)NC(=O)Nc1ccc2c(c1)CC(=O)N([C@@H](C)CO)C[C@H](C)[C@H](CN(C)C(=O)NC1CCCCC1)O2 | inactive |
| O=S(=O)(NCC[C@@H]1CC[C@H](NS(=O)(=O)c2cccc(Cl)c2)[C@@H](CO)O1)c1cccc(F)c1 | inactive |
| C[C@H]1CCCCO[C@H](CN(C)C(=O)c2ccccc2)[C@@H](C)CN([C@@H](C)CO)C(=O)c2cc(NC(=O)c3ccccc3)ccc2O1 | inactive |
| CCCCCS(=O)(=O)CCCCCCCCCCn1c(-c2ccc(O)cc2)c(C)c2cc(O)ccc21 | active |

| SMILES | cytotoxicity call |
| --- | --- |
| C[C@H](CO)N1C[C@H](C)[C@@H](CN(C)Cc2ccc(-c3ccccc3)cc2)Oc2ccc(NS(=O)(=O)c3ccc(Cl)cc3)cc2C1=O | active |
| COc1ccc(NC(=O)Nc2ccc3c(c2)C(=O)N([C@@H](C)CO)C[C@@H](C)[C@H](CN(C)Cc2ccc(C(F)(F)F)cc2)O3)cc1 | inactive |
| COc1ccc(NC(=O)Nc2ccc3c(c2)CC(=O)N([C@H](C)CO)C[C@@H](C)[C@H](CN(C)Cc2ccc(Cl)c(Cl)c2)O3)cc1 | inactive |
| C[C@H]1CN([C@@H](C)CO)C(=O)c2cccc(NC(=O)Nc3ccc(C(F)(F)F)cc3)c2O[C@@H]1CN(C)C(=O)Nc1ccc(F)cc1 | inactive |
| COc1ccc2c3c(n(c2c1)C)[C@@H](CO)N(CC1CC1)C[C@]13CCN(CC1)S(=O)(=O)c1cn(cn1)C | inactive |
| C[C@@H]1CN([C@H](C)CO)C(=O)c2cc(NC(=O)Nc3ccc(C(F)(F)F)cc3)ccc2O[C@H]1CN(C)Cc1ccc(Oc2ccccc2)cc1 | inactive |
| C[C@@H]1CN([C@H](C)CO)C(=O)c2cc(NS(=O)(=O)c3cn(C)cn3)ccc2O[C@@H]1CN(C)Cc1ccncc1 | inactive |
| C[C@@H]1CN([C@H](C)CO)C(=O)CCCn2cc(nn2)CO[C@@H]1CN(C)S(=O)(=O)c1ccc(Cl)cc1 | inactive |
| C[C@H]1CCCCO[C@H](CN(C)C(=O)Nc2ccc(F)cc2)[C@@H](C)CN([C@@H](C)CO)C(=O)c2cc(NS(=O)(=O)c3ccc(F)cc3)ccc2O1 | inactive |
| C[C@H](CO)N1C[C@H](C)[C@H](CN(C)Cc2ccc(C(F)(F)F)cc2)Oc2c(NC(=O)Nc3ccc(C(F)(F)F)cc3)cccc2C1=O | inactive |
| C[C@H](CO)N1C[C@H](C)[C@H](CN(C)Cc2ccc(C(F)(F)F)cc2)Oc2ccc(NS(=O)(=O)c3ccc(Cl)cc3)cc2CC1=O | active |
| C[C@@H]1CN([C@H](C)CO)C(=O)c2cc(NS(=O)(=O)c3ccc(F)cc3)ccc2O[C@H]1CN(C)Cc1ccc(Cl)c(Cl)c1 | active |
| C[C@@H]1CN([C@H](C)CO)C(=O)c2cc(C#CC3(O)CCCC3)cnc2O[C@@H]1CN(C)C(=O)Cc1ccncc1 | inactive |
| C[C@H]1CN([C@@H](C)CO)C(=O)Cc2cc(NC(=O)Nc3ccc(C(F)(F)F)cc3)ccc2O[C@H]1CN(C)C(=O)Nc1cccc2ccccc12 | inactive |
| COCC(=O)N1C[C@@H](C)[C@H](OC)CN(C)C(=O)c2ccc(NC(=O)Nc3cccc(F)c3)cc2OC[C@@H]1C | inactive |
| C[C@@H]1CN([C@@H](C)CO)C(=O)Cc2cc(NC(=O)Cn3cnnn3)ccc2O[C@@H]1CN(C)Cc1ccc(C(F)(F)F)cc1 | inactive |
| C[C@H]1CN([C@@H](C)CO)C(=O)Cc2cc(NC(=O)Cn3cnnn3)ccc2O[C@H]1CN(C)Cc1ccncc1 | inactive |
| Cc1noc(C)c1NC(=O)N(C)C[C@@H]1Oc2ccc(NS(=O)(=O)c3cccs3)cc2CC(=O)N([C@@H](C)CO)C[C@H]1C | inactive |
| C[C@@H]1CN([C@H](C)CO)C(=O)Cc2cc(NS(=O)(=O)c3cn(C)cn3)ccc2O[C@@H]1CN(C)Cc1ccc(C(=O)O)cc1 | inactive |
| Cc1ccc(S(=O)(=O)Nc2ccc3c(c2)C(=O)N([C@H](C)CO)C[C@H](C)[C@H](CN(C)Cc2ccc(C(F)(F)F)cc2)OCCCC[C@@H](C)O3)cc1 | inactive |
| C[C@@H]1CN([C@H](C)CO)C(=O)Cc2cc(NC(=O)Nc3ccc(C(F)(F)F)cc3)ccc2O[C@@H]1CN(C)CC1CCCCC1 | active |
| CC(C)(Sc1cc(C(C)(C)C)c(O)c(C(C)(C)C)c1)Sc1cc(C(C)(C)C)c(O)c(C(C)(C)C)c1 [listing 2 of 2 here] | inactive |
